Measurements taken from ChEMBL document CHEMBL3988442, “University of Dundee, Small-Polar-MMV Screening Library” (2021).
Among all 48,000 compounds or so, about 13,000 (27%) showed an effect of 50% or more. Some of the results follow.

The molecules below were run on Wolbachia pipientis (assay: Anti-Wolbachia Cell-Based Screen). Details: 5 µM.
Type: functional
Design: scale not given: in the data most compounds retested in dose-response had high values

SMILES | Percent Effect [%]
CCNC(=O)[C@@H]1C[C@H](N)CN1C1CCN(c2ccccc2OC)CC1 | -4.243
Cc1cc2c(cc1C(=O)N1CCC3(CC(=O)NC3=O)C1)OCCO2 (stereo not given) | -6.886
Cc1cccc(Cc2cc(C)nc(C3CCCNC3)c2)c1 (stereo not given) | 70.21
CN(C(=O)c1cccn1C)C1CCC(NC(=O)OC(C)(C)C)CC1 (stereo not given) | -22.93
CC(C)c1nccn1-c1cccc(C2CCCN2S(=O)(=O)N(C)C)n1 (stereo not given) | -5.176
Cc1nc(O)cc(CCNC(=O)CC[C@@H]2CCCN3CCCC[C@H]23)n1 | -10.54
O=C1CC(NCc2ccncc2)CN1Cc1cccc(F)c1 (stereo not given) | -21.37
CCC(CN1CCCCC1)NC(=O)C1(c2cccc(F)c2)CC1.O=C(O)CC(O)(CC(=O)O)C(=O)O (stereo not given) | 128.4
O=C(c1cc(-n2cccn2)ccn1)N1CCOc2ccc(F)cc21 | 11.86
Cc1ccc(-n2ccnc2)c(C(=O)NCCCN(C)C)c1 | -3.641
CCS(=O)(=O)N1C[C@H]2CC[C@@]3(N=C(C)N(CC(C)C)C3=O)[C@H]2C1 | 17.11
CCc1cc(NCCS(=O)(=O)N(C)C)nc(N2CCOCC2)n1 | 7.02
O=C(Cc1ccc(S(=O)(=O)C(F)F)cc1)N1CCCC1 | -6.682
COc1cccc(C2CCN2C(=O)c2cnccn2)c1 (stereo not given) | -9.896
CC(C)CN(C)Cc1c[nH]nc1-c1ccc(F)cc1F | -3.52
O=C(c1cncc(N2CCCC3(CCNCC3)CC2)n1)N1CCCCC1 | 3.422
CCOc1cc(NC(=O)C2CC(=O)N(c3cccc(OC)c3)C2)ncn1 (stereo not given) | -2.704
CC(=O)N1CC2(CCN(C(=O)CO)CC2)c2cc(C)ccc21 | -15.84
CCc1nc(CN(C)CC(c2cccs2)N2CCOCC2)no1 (stereo not given) | -2.837
Cc1ccc(OC2(C(=O)N(C)Cc3ccoc3)CCNCC2)cc1 | -12.66
c1ccc(COc2ccccc2NC2CCOCC2)nc1 | -16.72
N#Cc1cc(N2CCC(S(N)(=O)=O)CC2)c2ccccc2n1 | -5.494
Cc1ccc(NC(=O)N2CCCC2)c(OCC2CCCO2)c1 (stereo not given) | 97.39
O=C(NCCC(=O)N1CCCc2ccccc21)c1ccc(F)cc1F | 138.5
O=C(c1cc2c([nH]c1=O)CCC2)N1CCCC1c1cccnc1 (stereo not given) | -4.003
CN1CCCc2cc(-c3cncn3CCNC3CCS(=O)(=O)C3)ccc21.Cl (stereo not given) | 82.25
N#Cc1ccccc1CN1C[C@@H]2CC[C@H](C1)N(CC1CC1)C2=O | -10.09

SMILES | Percent Effect [%]
CCOc1ccnc(NCc2nc(C)cc(C(F)(F)F)n2)n1 | -1.038
O=C(CCOc1ccccc1)NS(=O)(=O)Cc1ccccc1 | -5.15
O=C(NCC1(CO)CC1)c1nnn(-c2ccc(F)cc2)c1C1CC1 | -10.21
CCC(O)CN(CC(=O)Nc1cc(C)no1)c1ccccc1 (stereo not given) | 5.147
COc1ccc(/C=C/CN2CCN(c3ncccc3C(N)=O)CC2)cc1 | -5.557
CN(C)C[C@@H]1CN(C(=O)c2cc(F)ccc2F)C[C@@H]1CO | -6.942
O=C(NCCCN1CCN(c2ncccn2)CC1)Nc1ccccn1 | 10.78
O=S1(=O)NC2(CCCN(CCc3ccccc3)C2)COc2ccccc21 (stereo not given) | 103.7
CNc1ccnc(N2C[C@@H](C)[C@](O)(C3CC3)C2)n1 | 0.4082
Cn1cnnc1CNC(=O)c1ccc(Br)cc1O | -16.68
CCOc1ccccc1-c1noc(CN2CC(n3cccn3)C2)n1 | -3.661
CN(C)CC(=O)N1CCC2(CC1)COCCN(c1ncccn1)C2 | 104.4
O=C(O)CN1CCC2(CCc3ccccc32)CC1 | -5.092
Cc1nc(C)c(C(=O)NCCNc2cc(N3CCCC3)ncn2)s1 | 20.28
O=C1CNc2ncnc(Nc3cnn(Cc4ccc(F)cc4)c3)c2N1 | 101.7
CSCCCN1C[C@H]2CC[C@@H]1CN(Cc1[nH]cnc1C)C2 | 27.65
c1ccc2[nH]c(C3CCN(Cc4nnc(C5CC5)o4)CC3)cc2c1 | 10.45
Cc1ccoc1-c1nnc(CNCCn2cccn2)o1 | -4.902
CN(CC(=O)N1CCCC1)C(=O)c1ccccc1F | 15.74
O=C(NCc1nnnn1-c1ccccc1)c1ccc(C2CCCO2)s1 (stereo not given) | 107.3
Cc1noc2nc3c(c(C(=O)/N=c4\[nH]nc(C(C)C)s4)c12)CCC3 | 96.48
CCOc1ccccc1OC1CCN(C(=O)c2ccc(=O)[nH]n2)CC1 | -11.25
CN(Cc1ccco1)C(=O)CN1CCc2ccccc2C1 | -0.07899
CN(CC1(CO)CCCC1)c1nc2c(c(=O)[nH]1)Cc1ccccc1OC2 | 6.752
Cc1nn(C)c2nc(N3CCCCC3c3nccs3)sc12 (stereo not given) | 111.2
CN1CCc2ccc(NCc3cccs3)cc2C1=O | -3.883
Cc1cc(C)nc(Nc2nccnc2C2CCCN(CCO)C2)n1 (stereo not given) | 115.9

SMILES | Percent Effect [%]
COC[C@H](C)Nc1cc(C)c2ccc(SC)cc2n1 | 11.13
CCOc1ccc(NC2CCN(C)C2=O)cn1 (stereo not given) | -24.45
COc1cc(OC)c(CNC(=O)NCC(=O)N(C)C)c(OC)c1 | -14.89
CCc1ccc(C(C)NC(=O)c2ccc(CS(C)(=O)=O)o2)cc1 (stereo not given) | -17.56
Cc1ccc(CN(C)Cc2cc(C3CC3)[nH]n2)c(O)n1 | 7.171
Cc1oncc1C(=O)N1CC[C@H]2[C@H](CO[C@@H]2CNS(C)(=O)=O)C1 | -5.011
COCCN(CCOC)C(=O)c1ccn(-c2ccccc2Cl)n1 | 2.098
Cc1ccc(C(=O)NC2CCN(C(=O)NCc3ccccn3)CC2)o1 | 118.1
O=C(Nc1ccc(F)cc1F)NC1(CO)CCOCC1 | -12.95
COC1CCCN(C(=O)NCC(F)F)C1 (stereo not given) | -0.267
CN(C)CCNC(=O)c1ccc(OC2CCN(C3CCC3)CC2)c(Cl)c1 | -4.706
Nc1nccnc1C(=O)N(Cc1ccco1)CC1CCCO1 (stereo not given) | 3.477
CCn1cc(-c2nccnc2C2CCCN(C(C)=O)C2)cn1 (stereo not given) | 156.7
O=C(O)C(F)(F)F.O=C(O)C(F)(F)F.O=C(c1ccco1)N1CC[C@@H](N2CCOCC2)[C@@H]1Cc1ccncc1 | 0.4302
O=C1CCC(=O)N1c1nn(Cc2ccccc2)cc1Cl | 98.19
O=C(CC1OCCc2ccccc21)NCCn1cccc1 (stereo not given) | -19.46
CNS(=O)(=O)c1cccc(C(C)NCc2ccsc2)c1 (stereo not given) | -13.31
CS(=O)(=O)N1CCN(C(=O)CN2CCCc3c(F)cc(F)cc32)CC1 | 12.08
CN(Cc1ccco1)C(=O)[C@@]12CNC[C@@H]1CN(C1CCCC1)C2 | -1.971
COc1cc(C(=O)N(Cc2cnn(C)c2)C(C)C)ccc1OC(C)C | 121.6
COCCN1CCN(Cc2cccc(OCC(N)=O)c2)CC1C (stereo not given) | -2.971
CC(=O)c1ccc(OCC(=O)c2cccn2C)cc1 | 104.8
Cc1cc(CN2CCc3nn(C)c(=O)cc3C2)on1 | 13.66
c1ccc(-n2cc(CN3CCCC(Cn4cncn4)C3)nn2)cc1 (stereo not given) | 6.927
Cc1cnc(C(=O)Nc2cc(F)ccc2OCC2CCCO2)cn1 (stereo not given) | -2.263
CC(NC(=O)Nc1cccnc1N1CCCC1)c1nncn1C (stereo not given) | -5.724
COCc1nc(C(=O)NS(=O)(=O)c2ccc(F)c(F)c2)cs1 | -13.23

SMILES | Percent Effect [%]
COc1cc(N2C[C@@H]3COC[C@@H](Cc4nnc(C)o4)[C@@H]3C2)ncn1 | 80.24
Cc1ccc(C(C(=O)NCCN2CCCCCC2)N(C)C)cc1 (stereo not given) | -4.058
CNc1nccnc1C1CN(Cc2ccc3[nH]ccc3c2)CCO1 (stereo not given) | 136.6
COc1ccccc1C(=O)Nc1c(F)c(C(=O)NC2CCCC2)nn1C | 102.6
Cn1nc(CN2CCOCC2)c2c1CN(Cc1ccsc1)C2.O=C(O)C(F)(F)F.O=C(O)C(F)(F)F | 1.369
CCN(CC1CCCO1)C(=O)Nc1cc(OC)c(OC)cc1C (stereo not given) | 1.885
Cc1nc(-c2cccc(N3CCC(NC4CCOCC4)CC3)c2)cs1 | -8.689
COc1ncc(CN2CCC3(CCCN(CC4CCCCC4)C3)C2)cn1 (stereo not given) | 96.23
c1cnc(N2CCCC(c3n[nH]c4ncccc34)C2)nc1 (stereo not given) | 152.2
O=C(N1CCCO1)[C@@]12CCO[C@@H]1CCN(Cc1ccccc1)C2.O=C(O)C(F)(F)F | -18.43
CCC(OC)C(=O)N1CCc2nc(NC)nc(C(=O)N3CCCC3)c2C1 (stereo not given) | 0.1298
C=C(C)CN(Cc1cccc(O)c1)C1CCC(O)CC1 (stereo not given) | 3.823
O=C1c2cccnc2OC(CN2CCOCC2)CN1CC1CC1 (stereo not given) | 142
CN(C)Cc1nnc(C2CCCN(Cc3ccc(Cl)s3)C2)n1C (stereo not given) | -1.038
Cc1nc(-c2ccccc2)n(CC(=O)NC2CCCC2)n1 | 94.43
CCn1c(C)nnc1CN(C)C1CCN(CCn2cccn2)C1 (stereo not given) | 0.3298
COc1cc(S(=O)(=O)N2CCCc3ccccc32)cc(C(=O)O)c1OC | 4.14
Cc1ccsc1C(=O)NC1CCS(=O)(=O)c2ccccc21 (stereo not given) | 9
CN1CCCC1c1nccnc1-c1ccc(C(=O)O)cc1 (stereo not given) | 141.8
CCN1CCCC1Cn1ccc2ccc(C(=O)OC)cc2c1=O (stereo not given) | -21.42
CN1CCC(Oc2ccc(NC(=O)c3ccccc3)cc2)CC1 | 6.259
CC1(C(=O)NCc2cc(F)cc(F)c2)CCOCC1 | 100.6
CC(c1cc(F)ccc1F)N1CCN(C(=O)c2ccc(=O)[nH]c2)CC1 (stereo not given) | -31.75
CN(C)CC1(O)CCN(C(=O)c2ccc(-n3cnnc3)cc2Cl)C1 (stereo not given) | -7.306
